Among the test systems are HCT-15 colon; HT29 colon; SNB-75 CNS; SNB-19 CNS; U251 CNS; SK-MEL-5 melanoma; UACC-62 melanoma; LOX IMVI melanoma; SK-MEL-28 melanoma; SK-MEL-2 melanoma; EKVX NSCLC; SN12C renal; UO-31 renal; TK-10 renal; ACHN renal; CAKI-1 renal; A498 renal; CCRF-CEM leukemia; MOLT-4 leukemia; PC-3 prostate.
Holding throughout (experiment): NCI-60 one-dose screen, 48 h (100 = growth as untreated, 0 = no growth, -100 = all killed)
Common to all, as to settings: 10 µM unless noted

The structures appear in SMILES notation. About 83,000 compounds went through this panel and 20% of them were active in at least one assay; those are over-represented in the sample as a whole.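 Single-dose data. Exposure time 48 hours. Values below 10 considered active.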 Values without a mark were called inactive. Active and inactive are the calls of the source.

With `CC[C@@]12C=CCN3CC[C@]4(c5cc(NC(=O)COc6cc(OCC(=O)Nc7cc8c(cc7OC)N(C)[C@H]7[C@@](O)(C(=O)OC)[C@H](OC(C)=O)[C@]9(CC)C=CCN%10CC[C@]87[C@@H]%109)cc7oc(-c8ccccc8)cc(=O)c67)c(OC)cc5N(C)[C@@H]4[C@](O)(C(=O)OC)[C@H]1OC(C)=O)[C@H]32`, the growth was 34.7% in the assay on HCT-15 colon; 1.38% (active) in the assay on HT29 colon; 82.5% with SNB-75 CNS; 58.5% in the assay with SNB-19 CNS; -3.12% (active) in the assay on U251 CNS; 103% in the assay with SK-MEL-5 melanoma. Besides, the growth with UACC-62 melanoma was 93.8%; in the assay on LOX IMVI melanoma it was 7.97% (active); with SK-MEL-28 melanoma, 112%; with SK-MEL-2 melanoma, 85.1%; with EKVX NSCLC, 56.8%; in the assay on SN12C renal, 49.4%. The growth in the assay with UO-31 renal is 75.9%; in the assay on TK-10 renal, 42.8%; in the assay on ACHN renal, 85.4%; with CAKI-1 renal, 46.8%; with A498 renal, 58.6%; in the assay on CCRF-CEM leukemia, 13.6%. Further, the growth in the assay with MOLT-4 leukemia is 13.1%.
With `COc1ccc(Cn2nc3c(c2-c2cc(OC)c(OC)c(OC)c2)-c2oncc2CC3)cc1`, the growth in the assay on HCT-15 colon is 73.2%; in the assay on HT29 colon, 90.4%; in the assay with SNB-75 CNS, 62.6%; with SNB-19 CNS, 91.4%; in the assay on U251 CNS, 94.4%; in the assay on SK-MEL-5 melanoma, 70.9%. Besides, the growth with UACC-62 melanoma is 86.1%; in the assay on LOX IMVI melanoma it was 80.9%; in the assay on SK-MEL-28 melanoma, 91.1%; in the assay with SK-MEL-2 melanoma, 103%; in the assay on EKVX NSCLC, 85.6%; in the assay on SN12C renal it was 93.5%. The growth in the assay with UO-31 renal is 65.8%; with TK-10 renal it was 96.2%; in the assay on ACHN renal it was 91.9%; in the assay on CAKI-1 renal, 65.2%; in the assay with A498 renal, 80.3%; in the assay on CCRF-CEM leukemia, 103%. In addition, the growth in the assay with MOLT-4 leukemia was 77.9%.
For the compound `Clc1ccc(N2N=C(c3cccc(Nc4ccncc4)c3)CC2c2ccc3c(c2)OCO3)cc1` (stereo unspecified), the growth was -21.1% (active) in the assay with HCT-15 colon; 3.63% (active) in the assay with HT29 colon; 55.9% in the assay on SNB-75 CNS; 80.6% in the assay with SNB-19 CNS; 5.93% (active) with U251 CNS; 31.3% in the assay on PC-3 prostate. Further, the growth is 30.9% in the assay on SK-MEL-5 melanoma; -74.4% (active) with LOX IMVI melanoma; -12.5% (active) with SK-MEL-28 melanoma; 94.4% with SK-MEL-2 melanoma; 74.8% with EKVX NSCLC; 62.6% in the assay on SN12C renal. For the same compound, the growth in the assay with UO-31 renal is 41.9%; in the assay on TK-10 renal it was 83.5%; in the assay with CAKI-1 renal, 10%; in the assay on A498 renal, 69.7%; in the assay on CCRF-CEM leukemia it was 5.74% (active); in the assay on MOLT-4 leukemia, 2.58% (active).
On to `CCOC(=O)c1c(C)nc2c(c1N)C(=O)C(=O)N2Cc1ccc(C(F)(F)F)cc1`, for which the growth in the assay on HCT-15 colon was 24.1%; with HT29 colon, 65.1%; in the assay with SNB-75 CNS, 62.2%; in the assay with SNB-19 CNS it was 59.3%; in the assay on U251 CNS, 41%; with PC-3 prostate it was 43.7%. Further, the growth with SK-MEL-5 melanoma was 66.7%; in the assay with LOX IMVI melanoma, 54.1%; in the assay with SK-MEL-28 melanoma it was 74.8%; in the assay with SK-MEL-2 melanoma it was 77%; in the assay with EKVX NSCLC, 79.5%; in the assay on SN12C renal, 74.1%. The growth in the assay with UO-31 renal was 54.1%; in the assay on TK-10 renal, 107%; in the assay on ACHN renal, 69.7%; with A498 renal it was 72.6%; in the assay on CCRF-CEM leukemia, 39.4%; in the assay with MOLT-4 leukemia, 60.1%.
As for `CCNC(=S)NNC(=O)c1cc2ccc1CCc1ccc(cc1)CC2`, the growth was 96.7% in the assay with HCT-15 colon; 104% with HT29 colon; 89.8% with SNB-75 CNS; 100% in the assay with SNB-19 CNS; 101% with U251 CNS; 96.7% in the assay with SK-MEL-5 melanoma. In addition, the growth with UACC-62 melanoma is 93.4%; in the assay on LOX IMVI melanoma, 102%; with SK-MEL-28 melanoma it was 101%; with SK-MEL-2 melanoma it was 102%; in the assay with EKVX NSCLC it was 94.4%; in the assay on SN12C renal it was 95.3%. Further, the growth is 83.7% in the assay with UO-31 renal; 103% with TK-10 renal; 107% in the assay with ACHN renal; 94.9% in the assay on CAKI-1 renal; 107% in the assay with CCRF-CEM leukemia.
Consider `CC(=O)c1cc2c(N)c(C(=O)Nc3cncc4ccccc34)sc2nc1C`, for which the growth in the assay with HCT-15 colon is 95.4%; in the assay on HT29 colon, 107%; in the assay on SNB-75 CNS, 91.5%; with SNB-19 CNS, 98.5%; in the assay on U251 CNS, 106%; with SK-MEL-5 melanoma it was 98.5%. Also, the growth with UACC-62 melanoma is 76.1%; in the assay with LOX IMVI melanoma, 98.9%; in the assay with SK-MEL-28 melanoma, 102%; in the assay on SK-MEL-2 melanoma, 91.2%; with EKVX NSCLC, 100%; in the assay on SN12C renal, 95.3%. The growth was 80.1% with UO-31 renal; 119% in the assay on TK-10 renal; 97.1% in the assay on ACHN renal; 83.8% with CAKI-1 renal; 104% with CCRF-CEM leukemia; 90.3% in the assay with MOLT-4 leukemia.
For the compound `O=C(Nc1nc(-c2ccccc2Cl)cs1)c1cc(-c2ccccc2)nc2ccc(Cl)cc12`, the growth was 11.9% with HCT-15 colon; 85.3% in the assay with HT29 colon; 92.9% in the assay with SNB-75 CNS; 80.6% with SNB-19 CNS; 62.5% in the assay with U251 CNS; 43.8% with SK-MEL-5 melanoma. Also, the growth with UACC-62 melanoma was 41.8%; in the assay on LOX IMVI melanoma it was 21.6%; with SK-MEL-28 melanoma, 70.8%; in the assay with SK-MEL-2 melanoma it was 69.9%; with EKVX NSCLC, 92.2%; with SN12C renal it was 37.9%. Also, the growth was 52.3% in the assay on UO-31 renal; 88% in the assay on TK-10 renal; 84.9% with ACHN renal; 81.5% in the assay with CAKI-1 renal; 18.8% with CCRF-CEM leukemia; 25.8% in the assay with MOLT-4 leukemia.
In the case of `CCCCOc1ccc(/C=N/Nc2cc(C)nc3ccc(Cl)cc23)cc1`, the growth in the assay on HCT-15 colon was -80.3% (active); in the assay with HT29 colon it was -49.8% (active); in the assay on SNB-75 CNS, 17%; in the assay with SNB-19 CNS, 20.7%; with U251 CNS it was -82.1% (active); in the assay with PC-3 prostate, 20.6%. For the same compound, the growth is 71.8% in the assay on SK-MEL-5 melanoma; -89.5% (active) in the assay on SK-MEL-28 melanoma; 67.6% with SK-MEL-2 melanoma; 60% in the assay on EKVX NSCLC; -81.6% (active) with SN12C renal; -96.1% (active) with UO-31 renal. Moreover, the growth in the assay with TK-10 renal is 36.8%; with ACHN renal it was -95.5% (active); in the assay with CAKI-1 renal, 35.1%; with CCRF-CEM leukemia, -5.7% (active); with MOLT-4 leukemia it was -36.9% (active).
In the case of `COc1ccc(CNCCN2C(=O)c3ccc4c5c(ccc(c35)C2=O)C(=O)N(CCNCc2ccc(OC)cc2)C4=O)cc1`, the growth in the assay on HCT-15 colon is -68.1% (active); in the assay on HT29 colon, -55.3% (active); in the assay on SNB-75 CNS, -95.7% (active); in the assay on SNB-19 CNS it was -90.9% (active); in the assay with U251 CNS, -91.8% (active); with SK-MEL-5 melanoma, -99.6% (active). In addition, the growth in the assay with UACC-62 melanoma is -84.4% (active); in the assay on LOX IMVI melanoma it was -74.7% (active); in the assay on SK-MEL-28 melanoma, -96.2% (active); in the assay on SK-MEL-2 melanoma, -74.2% (active); with SN12C renal it was -87.9% (active); in the assay on UO-31 renal, -76.6% (active). The growth in the assay on TK-10 renal was -61.7% (active); with ACHN renal it was -74.3% (active); in the assay with CAKI-1 renal it was -53.8% (active); with CCRF-CEM leukemia, -16.3% (active); with MOLT-4 leukemia, -36.1% (active).

The record behind these values is PubChem BioAssay (NCI).
